Results taken from PMC7862700, “An all-to-all approach to the identification of sequence-specific readers for epigenetic DNA modifications on cytosine”.

Legend:
Assay in all cases: DAPPL (digital affinity profiling via proximity ligation, sequencing); 10 mM Tris-HCl pH 7.5, 50 mM NaCl, 1 mM DTT, 4% glycerol, room temperature, 30 min; GST-TFs on glutathione beads, 16-mer random dsDNA library, 0.1% formaldehyde crosslink after washing; high values mean tight binding
Conditions in all cases: protein: recombinant; tags: N-terminal GST; dsDNA, one strand shown
FLI1 = target: T1, FLI1 (Homo sapiens, UniProt Q01543 1-452)
T1 sequence: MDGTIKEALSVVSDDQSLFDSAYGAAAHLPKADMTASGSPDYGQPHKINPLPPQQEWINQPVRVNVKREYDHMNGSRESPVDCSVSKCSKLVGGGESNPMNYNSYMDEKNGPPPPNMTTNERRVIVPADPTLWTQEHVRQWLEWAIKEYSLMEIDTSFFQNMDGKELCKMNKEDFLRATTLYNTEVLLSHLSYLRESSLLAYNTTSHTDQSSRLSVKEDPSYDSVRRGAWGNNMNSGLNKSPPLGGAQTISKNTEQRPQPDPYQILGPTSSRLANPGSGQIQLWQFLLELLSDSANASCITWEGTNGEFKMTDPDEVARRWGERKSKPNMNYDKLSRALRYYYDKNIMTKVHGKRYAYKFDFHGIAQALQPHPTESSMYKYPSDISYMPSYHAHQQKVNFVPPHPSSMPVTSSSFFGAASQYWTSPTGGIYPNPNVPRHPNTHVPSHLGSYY
Outline: (§1)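 Human transcription factors fused to GST were expressed in yeast, captured on glutathione beads, given DNA barcodes and pooled with a GST-only negative control. Pools were incubated with 200 nmole of a 16-mer random double-stranded DNA library in Tris/NaCl/DTT/glycerol buffer at room temperature for 30 min. They were then washed, crosslinked with 0.1% formaldehyde, proximity-ligated (BsaI/T4 ligase, 1 h, 37 °C), PCR-amplified and sequenced on an Illumina NextSeq500. Binding signal is each 6-mer's read frequency for a factor divided by its frequency for the GST control.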

ELK1 = target: T2, ELK1 (Homo sapiens, UniProt P19419 1-428)
T2 sequence: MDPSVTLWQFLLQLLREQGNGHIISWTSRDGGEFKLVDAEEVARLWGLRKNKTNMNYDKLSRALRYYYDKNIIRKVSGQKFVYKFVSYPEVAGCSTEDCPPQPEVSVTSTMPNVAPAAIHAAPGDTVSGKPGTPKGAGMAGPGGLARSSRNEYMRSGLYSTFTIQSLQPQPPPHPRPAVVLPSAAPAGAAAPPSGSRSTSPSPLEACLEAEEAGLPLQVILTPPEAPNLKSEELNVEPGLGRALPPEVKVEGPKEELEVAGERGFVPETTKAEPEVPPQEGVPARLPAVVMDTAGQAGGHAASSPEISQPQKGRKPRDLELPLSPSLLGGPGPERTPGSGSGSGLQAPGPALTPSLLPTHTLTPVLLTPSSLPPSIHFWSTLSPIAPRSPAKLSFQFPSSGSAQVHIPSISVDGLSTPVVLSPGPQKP
Outline: as §1

ELF1 = ELF1 (Homo sapiens, UniProt P32519 1-619)
ELF1, sequence (P32519 whole entry): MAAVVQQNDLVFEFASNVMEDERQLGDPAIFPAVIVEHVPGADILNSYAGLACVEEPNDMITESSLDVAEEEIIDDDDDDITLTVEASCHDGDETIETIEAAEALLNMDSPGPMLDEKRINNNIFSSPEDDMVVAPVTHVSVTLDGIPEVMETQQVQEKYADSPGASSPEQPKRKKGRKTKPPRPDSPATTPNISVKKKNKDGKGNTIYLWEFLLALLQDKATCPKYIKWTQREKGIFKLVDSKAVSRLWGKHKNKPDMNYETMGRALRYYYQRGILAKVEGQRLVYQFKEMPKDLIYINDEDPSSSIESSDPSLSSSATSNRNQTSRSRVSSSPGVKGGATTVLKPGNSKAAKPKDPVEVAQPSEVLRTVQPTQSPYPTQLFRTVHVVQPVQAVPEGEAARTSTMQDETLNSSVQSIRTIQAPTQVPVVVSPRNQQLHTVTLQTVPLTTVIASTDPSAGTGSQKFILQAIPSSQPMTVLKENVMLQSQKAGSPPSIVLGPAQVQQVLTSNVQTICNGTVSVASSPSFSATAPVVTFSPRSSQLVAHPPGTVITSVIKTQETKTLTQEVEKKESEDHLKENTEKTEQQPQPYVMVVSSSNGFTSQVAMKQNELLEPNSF
Outline: as §1

SPIB = SPIB (Homo sapiens, UniProt Q01892 1-262)
SPIB, sequence (Q01892 whole entry): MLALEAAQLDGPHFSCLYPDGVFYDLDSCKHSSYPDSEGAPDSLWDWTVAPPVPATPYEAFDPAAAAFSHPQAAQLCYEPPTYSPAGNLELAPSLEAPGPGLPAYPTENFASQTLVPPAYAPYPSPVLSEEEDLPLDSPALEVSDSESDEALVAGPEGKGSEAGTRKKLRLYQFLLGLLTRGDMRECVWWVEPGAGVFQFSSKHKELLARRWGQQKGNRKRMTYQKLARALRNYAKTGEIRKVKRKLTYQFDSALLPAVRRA
Outline: as §1

ELK3 = target: T3, ELK3 (Homo sapiens, UniProt P41970 1-407)
T3 sequence: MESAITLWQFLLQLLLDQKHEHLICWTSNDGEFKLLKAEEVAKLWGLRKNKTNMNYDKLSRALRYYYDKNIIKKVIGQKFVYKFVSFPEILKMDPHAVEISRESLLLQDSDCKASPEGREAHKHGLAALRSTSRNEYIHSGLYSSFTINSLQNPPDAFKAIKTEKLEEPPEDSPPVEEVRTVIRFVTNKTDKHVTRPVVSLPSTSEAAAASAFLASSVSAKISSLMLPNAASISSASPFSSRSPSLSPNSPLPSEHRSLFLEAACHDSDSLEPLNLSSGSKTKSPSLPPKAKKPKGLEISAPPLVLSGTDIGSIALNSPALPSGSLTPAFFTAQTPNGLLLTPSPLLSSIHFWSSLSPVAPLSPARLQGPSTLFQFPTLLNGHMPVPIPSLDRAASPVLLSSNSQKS
Outline: as §1

SPIC = target: T4, SPIC (Homo sapiens, UniProt Q8N5J4 1-248)
T4 sequence: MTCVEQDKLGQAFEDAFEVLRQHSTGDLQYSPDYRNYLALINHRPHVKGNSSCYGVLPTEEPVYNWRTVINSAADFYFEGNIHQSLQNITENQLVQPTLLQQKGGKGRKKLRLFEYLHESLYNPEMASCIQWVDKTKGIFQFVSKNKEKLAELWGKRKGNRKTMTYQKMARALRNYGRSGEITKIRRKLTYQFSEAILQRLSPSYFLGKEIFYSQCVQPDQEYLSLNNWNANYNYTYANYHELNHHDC
Outline: as §1

ELF4 = ELF4 (Homo sapiens, UniProt Q99607 1-663)
ELF4, sequence (Q99607 whole entry): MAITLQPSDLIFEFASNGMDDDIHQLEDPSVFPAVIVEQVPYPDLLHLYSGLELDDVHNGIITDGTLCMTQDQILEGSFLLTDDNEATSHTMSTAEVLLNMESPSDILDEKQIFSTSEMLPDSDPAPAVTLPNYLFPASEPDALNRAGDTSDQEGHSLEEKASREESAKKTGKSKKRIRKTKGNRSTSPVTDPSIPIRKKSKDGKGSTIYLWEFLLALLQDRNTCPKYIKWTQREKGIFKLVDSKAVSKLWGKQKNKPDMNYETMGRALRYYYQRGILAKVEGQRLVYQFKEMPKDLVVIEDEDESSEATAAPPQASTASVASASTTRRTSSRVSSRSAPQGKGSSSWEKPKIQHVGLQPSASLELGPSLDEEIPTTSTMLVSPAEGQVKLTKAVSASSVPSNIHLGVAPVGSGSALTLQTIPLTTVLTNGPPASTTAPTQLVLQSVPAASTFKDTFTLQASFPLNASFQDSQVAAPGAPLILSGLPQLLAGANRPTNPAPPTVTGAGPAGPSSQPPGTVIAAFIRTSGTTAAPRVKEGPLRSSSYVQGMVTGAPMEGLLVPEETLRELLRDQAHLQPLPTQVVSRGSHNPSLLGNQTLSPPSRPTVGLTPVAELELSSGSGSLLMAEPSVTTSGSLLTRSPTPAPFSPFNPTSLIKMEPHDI
Outline: as §1

ELK4 = target: T5, ELK4 (Homo sapiens, UniProt P28324-2 1-405)
T5 sequence: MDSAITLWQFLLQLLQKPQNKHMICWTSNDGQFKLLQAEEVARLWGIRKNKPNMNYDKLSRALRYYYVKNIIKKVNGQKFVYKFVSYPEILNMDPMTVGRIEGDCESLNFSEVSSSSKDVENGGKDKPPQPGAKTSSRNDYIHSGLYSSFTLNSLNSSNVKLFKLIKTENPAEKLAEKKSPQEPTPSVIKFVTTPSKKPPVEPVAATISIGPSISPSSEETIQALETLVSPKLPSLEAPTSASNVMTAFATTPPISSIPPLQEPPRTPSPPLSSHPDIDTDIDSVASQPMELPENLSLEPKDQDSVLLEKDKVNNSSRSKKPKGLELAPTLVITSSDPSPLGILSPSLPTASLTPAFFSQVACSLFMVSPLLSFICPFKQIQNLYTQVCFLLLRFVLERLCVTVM
Outline: as §1

ETV2 = target: T6, ETV2 (Homo sapiens, UniProt O00321 1-342)
T6 sequence: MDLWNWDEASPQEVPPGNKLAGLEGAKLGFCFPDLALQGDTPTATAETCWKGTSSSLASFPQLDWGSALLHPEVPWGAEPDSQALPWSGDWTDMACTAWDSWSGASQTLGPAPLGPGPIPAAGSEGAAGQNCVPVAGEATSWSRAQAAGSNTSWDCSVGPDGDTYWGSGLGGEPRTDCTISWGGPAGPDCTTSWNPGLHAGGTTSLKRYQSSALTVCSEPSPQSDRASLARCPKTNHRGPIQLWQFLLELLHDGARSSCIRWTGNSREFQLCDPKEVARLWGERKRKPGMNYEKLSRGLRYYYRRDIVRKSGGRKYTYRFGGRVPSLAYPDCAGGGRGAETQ
Outline: as §1

ELF3 = target: T7, ELF3 (Homo sapiens, UniProt P78545 1-371)
T7 sequence: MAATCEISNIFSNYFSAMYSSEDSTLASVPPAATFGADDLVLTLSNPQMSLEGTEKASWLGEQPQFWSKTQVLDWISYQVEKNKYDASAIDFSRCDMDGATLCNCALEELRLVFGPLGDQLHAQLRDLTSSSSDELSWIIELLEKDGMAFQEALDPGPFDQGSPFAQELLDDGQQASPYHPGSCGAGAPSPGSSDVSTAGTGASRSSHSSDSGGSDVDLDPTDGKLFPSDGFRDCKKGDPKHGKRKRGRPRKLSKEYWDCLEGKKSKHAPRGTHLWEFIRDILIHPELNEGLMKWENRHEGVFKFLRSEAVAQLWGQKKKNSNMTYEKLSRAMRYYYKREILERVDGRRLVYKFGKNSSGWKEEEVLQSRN
Outline: as §1

ERF = target: T8, ERF (Homo sapiens, UniProt P50548 1-548)
T8 sequence: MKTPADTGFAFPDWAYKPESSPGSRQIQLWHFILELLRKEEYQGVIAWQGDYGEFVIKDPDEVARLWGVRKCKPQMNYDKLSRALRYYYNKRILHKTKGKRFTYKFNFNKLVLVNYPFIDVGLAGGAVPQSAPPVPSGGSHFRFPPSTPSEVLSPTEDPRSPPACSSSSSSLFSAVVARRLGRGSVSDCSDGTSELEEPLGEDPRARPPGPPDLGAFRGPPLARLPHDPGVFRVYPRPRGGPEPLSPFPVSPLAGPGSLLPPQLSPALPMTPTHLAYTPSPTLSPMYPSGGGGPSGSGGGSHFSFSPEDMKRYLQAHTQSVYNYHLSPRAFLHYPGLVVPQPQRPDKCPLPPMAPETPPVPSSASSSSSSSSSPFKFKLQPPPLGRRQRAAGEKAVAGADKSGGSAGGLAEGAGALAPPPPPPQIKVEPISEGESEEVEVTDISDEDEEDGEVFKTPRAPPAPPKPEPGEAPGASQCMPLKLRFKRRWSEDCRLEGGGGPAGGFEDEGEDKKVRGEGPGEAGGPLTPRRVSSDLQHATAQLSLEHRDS
Outline: as §1

ETV3L = target: T9, ETV3L (Homo sapiens, UniProt Q6ZN32 1-361)
T9 sequence: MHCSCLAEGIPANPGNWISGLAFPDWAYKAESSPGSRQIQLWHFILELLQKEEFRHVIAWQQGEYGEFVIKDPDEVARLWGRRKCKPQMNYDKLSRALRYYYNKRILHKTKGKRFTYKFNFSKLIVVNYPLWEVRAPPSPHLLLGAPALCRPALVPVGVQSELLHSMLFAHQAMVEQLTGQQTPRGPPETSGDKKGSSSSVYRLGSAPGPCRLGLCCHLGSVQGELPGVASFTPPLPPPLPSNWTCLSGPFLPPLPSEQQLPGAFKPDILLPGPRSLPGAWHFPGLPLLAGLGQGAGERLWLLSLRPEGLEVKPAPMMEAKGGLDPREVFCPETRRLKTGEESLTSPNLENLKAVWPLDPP
Outline: as §1

ETS2 = target: T10, ETS2 (Homo sapiens, UniProt P15036 1-469)
T10 sequence: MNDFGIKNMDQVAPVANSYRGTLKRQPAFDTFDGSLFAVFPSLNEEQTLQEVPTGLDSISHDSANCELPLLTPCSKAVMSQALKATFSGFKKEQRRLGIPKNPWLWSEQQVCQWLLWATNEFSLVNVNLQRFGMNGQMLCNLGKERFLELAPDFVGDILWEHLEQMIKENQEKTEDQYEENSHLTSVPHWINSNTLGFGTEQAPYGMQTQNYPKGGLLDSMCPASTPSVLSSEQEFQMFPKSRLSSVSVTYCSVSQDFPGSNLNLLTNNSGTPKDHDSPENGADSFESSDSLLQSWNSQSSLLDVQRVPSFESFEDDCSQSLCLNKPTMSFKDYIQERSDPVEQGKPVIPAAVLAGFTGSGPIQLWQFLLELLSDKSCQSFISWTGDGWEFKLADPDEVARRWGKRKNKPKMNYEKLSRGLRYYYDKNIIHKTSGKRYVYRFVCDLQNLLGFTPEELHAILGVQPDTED
Outline: as §1

ETV7 = target: T11, ETV7 (Homo sapiens, UniProt Q9Y603 1-341)
T11 sequence: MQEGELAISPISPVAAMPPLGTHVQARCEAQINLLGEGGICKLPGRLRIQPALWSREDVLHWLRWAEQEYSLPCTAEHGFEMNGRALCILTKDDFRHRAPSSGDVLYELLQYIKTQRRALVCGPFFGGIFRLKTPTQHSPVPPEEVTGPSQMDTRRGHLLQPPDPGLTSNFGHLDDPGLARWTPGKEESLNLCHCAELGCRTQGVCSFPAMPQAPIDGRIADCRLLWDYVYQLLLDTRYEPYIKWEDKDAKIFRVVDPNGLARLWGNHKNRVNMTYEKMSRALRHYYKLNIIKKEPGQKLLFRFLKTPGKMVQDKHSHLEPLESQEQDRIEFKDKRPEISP
Outline: as §1

ETV3 = target: T12, ETV3 (Homo sapiens, UniProt P41162-2 1-143)
T12 sequence: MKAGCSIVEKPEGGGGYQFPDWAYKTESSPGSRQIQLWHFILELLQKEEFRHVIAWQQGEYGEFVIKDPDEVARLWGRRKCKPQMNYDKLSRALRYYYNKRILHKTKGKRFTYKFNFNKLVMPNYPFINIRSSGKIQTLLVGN
Outline: as §1

GATCTA was tested, and the binding signal (FLI1) was 1.12 fold enrichment (6-mer frequency, TF over GST control), the binding signal (ELK1) was 1.12 fold enrichment (6-mer frequency, TF over GST control) and the binding signal (ELF1) was 1.03 fold enrichment (6-mer frequency, TF over GST control). The binding signal (SPIB) was 1.06 fold enrichment (6-mer frequency, TF over GST control), the binding signal (ELK3) was 1.12 fold enrichment (6-mer frequency, TF over GST control) and the binding signal (SPIC) was 1.01 fold enrichment (6-mer frequency, TF over GST control). For the same sequence, the binding signal (ELF4) was 1.04 fold enrichment (6-mer frequency, TF over GST control), the binding signal (ELK4) was 1.05 fold enrichment (6-mer frequency, TF over GST control) and the binding signal (ETV2) was 1.11 fold enrichment (6-mer frequency, TF over GST control). The binding signal (ELF3) was 1.07 fold enrichment (6-mer frequency, TF over GST control), the binding signal (ERF) was 1.04 fold enrichment (6-mer frequency, TF over GST control) and the binding signal (ETV3L) was 1.03 fold enrichment (6-mer frequency, TF over GST control). For the same sequence, the binding signal (ETS2) was 1.04 fold enrichment (6-mer frequency, TF over GST control), the binding signal (ETV7) was 1.1 fold enrichment (6-mer frequency, TF over GST control) and the binding signal (ETV3) was 1.04 fold enrichment (6-mer frequency, TF over GST control).
